Bioassay records deposited in PubChem BioAssay by The Scripps Research Institute Molecular Screening Center.
hcDAF-12 act – activators of H. contortus DAF-12 nuclear receptor. HEK293 hcDAF-12 lit1-tk-luc reporter, luminescence; 0% DMSO, 100% Δ7-dafachronic acid. activation, % at 6.8 µM. actives 1.4% (n = 370,000);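 active = activation above the mean of all tested compounds plus 3 SD, cut at about 5.5% in these data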
AHR activator – activators of human aryl hydrocarbon receptor. P35869. AHR-responsive luciferase reporter cells, luminescence. activation, % at 5 µM. actives 2.5% (n = 320,000); in the data active = activation above about 47%
DAX1 inh-1 – inhibits human nuclear receptor DAX1; HEK293 Gal4-DAX1 luciferase reporter, luminescence; inhibition, % at 6.75 µM; AID 504766; actives 0.99% (n = 340,000);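 active = inhibition above the mean over all tested compounds plus 3 SD, cut at about 4.2% in these data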;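 also: inhibition shows as a rise in luminescence from relieved DAX1 repression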
hgDAF12 agonist – agonists of H. glycines DAF-12 nuclear receptor. HEK293 GAL4-hgDAF12 UAS-luciferase reporter, agonist luminescence; normalized to butyrate control. activation, % at 6.8 µM. actives 1.8% (n = 370,000);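 active = activation above a cutoff set at the mean of all screened compounds plus 3 SD, cut at about 10% in these data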
DAX1 inh-2 – DAX1 (NR0B1) inhibition, primary screen | inhibition, % at 6.8 µM | HEK293T StAR-luciferase reporter, SF-1/DAX-1 repression relief | actives 1.1% (n = 370,000) | AID 652010;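 active = inhibition above the mean over all tested compounds plus 3 SD, cut at about 3.6% in these data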;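 also: higher inhibition means more luminescence from relief of DAX-1 repression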
ssDAF-12 act – activates DAF-12 receptor from parasite S. stercoralis. HEK293 ssDAF-12/GRIP1 lit1-tk-luc reporter, luminescence; % of 3 µM dafachronic acid response. activation, % at 6.8 µM. actives 1% (n = 370,000);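 active = activation above the mean over all tested compounds plus 3 SD, cut at about 0.9% in these data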
DAX1 conf – NR0B1 (human) inhibition, confirmation. shares compounds with DAX1 inh-2. HEK293T StAR-promoter luciferase reporter, SF-1/DAX-1 repression. inhibition, % at 6.8 µM. actives 87% (n = 2,400);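 active = inhibition above the average of every tested compound plus 3 SD, cut at about 3.8% in these data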;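 also: active compounds raise luminescence by relieving repression of the StAR reporter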
Target sequence (P51843 whole entry, looked up): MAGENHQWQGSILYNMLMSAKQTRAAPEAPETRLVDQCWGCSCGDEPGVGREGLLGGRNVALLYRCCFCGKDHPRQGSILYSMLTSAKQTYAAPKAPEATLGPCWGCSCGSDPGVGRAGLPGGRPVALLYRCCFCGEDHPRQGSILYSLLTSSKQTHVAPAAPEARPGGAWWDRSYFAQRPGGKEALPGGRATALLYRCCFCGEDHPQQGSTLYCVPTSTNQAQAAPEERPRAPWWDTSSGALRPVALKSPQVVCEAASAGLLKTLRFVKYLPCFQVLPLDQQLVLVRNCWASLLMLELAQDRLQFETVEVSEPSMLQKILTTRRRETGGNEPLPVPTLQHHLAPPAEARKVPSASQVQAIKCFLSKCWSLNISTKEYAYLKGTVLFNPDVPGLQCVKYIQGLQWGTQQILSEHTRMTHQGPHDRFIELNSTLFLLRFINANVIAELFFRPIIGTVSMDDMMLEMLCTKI
SF1 AF2mut Luc – counter-screen for DAX1 inhibitors: nonselective inhibitors with SF-1 AF2 mutant | HEK293 StAR-luciferase, luminescence | inhibition, % at 6.8 µM | shares compounds with DAX1 inh-2 | AID 652136 | actives 78% (n = 2,400);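 active = inhibition above the mean of all tested compounds plus 3 SD, cut at about 3% in these data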
LXR ag – counter-screen for hcDAF-12 agonists: agonists of human LXR-beta; shares compounds with hcDAF-12 act; HEK293 Gal4-LXR tk-luc reporter, luminescence, 24 h; normalized: DMSO 0%, positive control 100%; activation, % at 6.8 µM; 3,400 tested, under 10 active;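 active = mean percent activation of the reporter above a cutoff set as the average over tested compounds plus their standard deviation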
hcDAF12 conf – hcDAF-12 agonism, confirmation assay; shares compounds with hcDAF-12 act; HEK293 hcDAF-12 lit1-tk-luc reporter, luminescence; % of Δ7-dafachronic acid response; activation, % at 6.8 µM; actives 61% (n = 3,400);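 active = mean activation across triplicate tests above the threshold derived from the earlier primary screen, cut at about 5.5% in these data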
hgDAF12 conf – confirmation of H. glycines DAF-12 agonists. shares compounds with hgDAF12 agonist. HEK293 GAL4-hgDAF12 luciferase reporter, agonist mode; percent of butyrate response. activation, % at 6.8 µM. actives 80% (n = 3,300). AID 743050;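 active = mean activation over triplicate wells above the hit cutoff derived from the earlier primary screen, cut at about 11% in these data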
LXR ag 2 – activates human LXR-beta, counter-screen for DAF-12 agonists; activation, % at 6.8 µM; 3,300 tested, under 10 active; AID 743051; shares compounds with hgDAF12 agonist; HEK293 Gal4-LXR luciferase reporter, 24 h;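 active = mean activation of the triplicate above a set limit carried over from the primary screen, none filed active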
Hits are given with their value; n = inactive; x = no result shown. This is a sample that favours compounds with a hit; in the whole collection about 5.7% have one here.

SMILES	hcDAF-12 act	AHR activator	DAX1 inh-1	hgDAF12 agonist	DAX1 inh-2	ssDAF-12 act	LXR ag	hcDAF12 conf	others
C=C1C(C)C2C(Cc3ccccc3)NC(=O)C23OC(=O)/C=C/C(O)CCCC(C)C/C=C/C3C1O (stereo not given)	n	x	n	n	n	n	x	x
Clc1cc(I)cc(Cl)c1NC1=NCCN1	n	n	n	n	n	n	x	x
COc1ccc(Br)cc1CNCCc1ccc2c(c1)OCO2	n	n	n	n	n	n	x	x
CC(C)NC1(c2ccccc2)CCCCC1	n	x	x	n	n	n	x	x
Cc1cc(C(=O)Nc2ccccc2)nn1C(C)(C)C	n	n	n	n	n	n	x	x
C#CCOC(=O)C1=CCCN(C)C1	n	n	n	n	n	n	x	x
O=c1c2ccccc2nc(-c2ccccc2Cl)n1-c1cccc(O)c1	n	x	n	n	n	n	x	x
Cc1ccccc1NS(=O)(=O)c1ccc(OCC(=O)N2CCN(C)CC2)cc1	n	n	n	n	n	n	x	x
c1ccc2c(c1)CNCc1cnnn1-2	n	x	n	n	n	n	x	x
CC12CC[C@H]3[C@@H](CCC4(O)C[C@H](O)CCC34/C=N/NC(=O)c3ccccc3O)C1(O)CCC2C1=CC(=O)OC1 (stereo not given in full)	17	n	n	n	n	n	n	6.8
Cc1c(C(=O)c2cccc3ccccc23)c2cccc3c2n1[C@H](CN1CCOCC1)CO3	n	n	n	n	n	n	x	x
CCCCCCC(Cl)(Cn1ccnc1)c1ccccc1 (stereo not given)	n	n	n	n	n	n	x	x
CC1CCN(CC(=O)c2ccc3c(c2)OCCO3)CC1	8.9	n	n	17	8.0	n	n	8.3	DAX1 conf=14;SF1 AF2mut Luc=8.6;hgDAF12 conf=16;LXR ag 2=n
COc1ccccc1CCNCc1cc2c(cc1[N+](=O)[O-])OCO2	8.4	n	n	n	n	0.9	n	n
Nc1ccccc1C(=O)OCCc1ccccc1	11	n	n	24	5.6	n	n	9.7	DAX1 conf=13;SF1 AF2mut Luc=4.1;hgDAF12 conf=15;LXR ag 2=n
O=c1[nH]c(=S)n(C2CC2)c(O)c1C=NCC1CCCO1 (stereo not given)	n	n	n	n	n	n	x	x
CC(=Nc1ccccc1N)c1c(O)n(C)c(=O)n(C)c1=O	6.6	n	4.5	n	n	n	n	n
Nc1cc(C(=O)Nc2ccccc2F)ccc1N1CC2CC(C1)c1cccc(=O)n1C2 (stereo not given)	7.0	x	n	n	n	n	n	n
COc1ccccc1N1CCN(C2CCCN(C(=O)COc3ccccc3Cl)C2)CC1 (stereo not given)	n	x	n	n	n	n	x	x
Cc1cc(/C=C2\C(=O)NC(=O)N(c3ccc(Br)cc3)C2=O)c(C)n1C	7.1	64	n	n	n	n	n	n
CN1C(=O)NC(=O)[C@]2(Cc3ccccc3N3CCN(c4ccccc4)CC32)C1=O (stereo not given in full)	n	n	n	n	n	n	x	x
CC1CC(OP(O)(=S)c2ccc(N(C)C)cc2NC(=O)c2cccs2)CC(C)(C)C1 (stereo not given)	8.8	n	n	11	n	n	n	n
CC(=O)N1N=C2C3CCN(CC3)C2C1c1ccc(F)cc1 (stereo not given)	n	n	n	n	n	n	x	x
Cn1c(O)c(/C=C2\C=Nc3ccccc32)c(=O)n(C)c1=O	7.7	n	n	n	n	n	n	n
O=C1NC(=O)[C@]2(Cc3ccccc3N3CCN(c4ccccc4)CC32)C(=O)N1c1ccccc1 (stereo not given in full)	7.6	n	n	n	n	1.8	n	n
SMILES	hcDAF-12 act	AHR activator	DAX1 inh-1	hgDAF12 agonist	DAX1 inh-2	ssDAF-12 act	LXR ag	hcDAF12 conf	others
Cc1ccc2c(c1N)C(=O)c1ccccc1C2=O	n	73	n	16	5.3	n	x	x	DAX1 conf=11;SF1 AF2mut Luc=5.8;hgDAF12 conf=13;LXR ag 2=n
COc1ccc(-n2nc(C(=O)NCC(=O)N3CCC4(CC3)OCCO4)c3ccccc3c2=O)cc1Cl	6.6	n	n	14	n	n	n	n	hgDAF12 conf=12;LXR ag 2=n
CC/C(=N\Nc1ccccc1)c1c(O)n(C)c(=O)n(C)c1=O	n	n	n	n	n	n	x	x
CC/C(=N\NC(=O)c1ccccc1)c1c(O)n(C2CCCCC2)c(=O)[nH]c1=O	n	n	n	15	4.8	n	x	x	DAX1 conf=n;SF1 AF2mut Luc=n;hgDAF12 conf=n;LXR ag 2=n
Cc1ccc(OCCOc2cccc(C=C3C(=O)NC(=O)NC3=O)c2)cc1	6.6	n	n	12	n	1.1	n	7.3
COc1ccc(-c2cc(=NCCC(=O)O)c3cc(C)ccc3o2)cc1	6.5	x	n	23	7.0	n	x	x	DAX1 conf=13;SF1 AF2mut Luc=8.8;hgDAF12 conf=10;LXR ag 2=n
CC(C)[C@H](NC(=O)N1C[C@H]2C[C@@H](C1)c1cccc(=O)n1C2)C(=O)Nc1ccccc1F	n	n	n	n	n	n	x	x
COc1ccc(CNCC(=O)N2CCC3(CC2)OCCO3)cc1	n	n	n	n	n	n	x	x
COc1cc(/C=C2/C(=O)NC(=O)N(c3ccccc3)C2=O)ccc1O	7.0	n	n	n	n	n	n	n
COc1ccc(-c2cc(=Nc3ccccc3)c3cc(C)ccc3o2)cc1	7.3	n	n	22	5.1	n	n	n	DAX1 conf=6.1;SF1 AF2mut Luc=4.3;hgDAF12 conf=18;LXR ag 2=n
CN(C)C(=O)Oc1ccc(-c2cn3cc(Cl)ccc3n2)cc1	7.8	n	n	17	6.1	n	n	n	DAX1 conf=16;SF1 AF2mut Luc=6.3;hgDAF12 conf=15;LXR ag 2=n
